The campaign covered roughly 57,000 sequences. About 2,500 (4.4%) were called active. No stated cut-off is given here; in the data, active = GI50 up to about 1.1 µM and inactive = higher. These entries were drawn from the full list. Potency and affinity values are given separately.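 Dose response: 5 concentrations. Exposure: 48 h. Format: 96-well plates. Endpoint: linear interpolation; highest concentration if not reached. The concentration for 50% growth inhibition is given as GI50.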

The subject of this assay is UACC-257. The experiment in a line: NCI tumour cell line growth inhibition, 48 h.
Turning to “[Bis(aminomethyl)dimethylsilane]dichloroplatinum (II), CHEMBL2146201”, the GI50 came out at 45.7 µM. For the substance “[Bis(aminomethyl)ethylmethylsilane]tetrachloroplatinum(IV), CHEMBL2146192”, the GI50 was 3.3 µM. Under “[Bis(aminomethyl)tetramethylenesilane]dichloropaltinum(II), CHEMBL2146205” stands 59.7 µM; under “[Bis(aminomethyl)dimethylsilane]tetrachloroplatinum(IV), CHEMBL2146190”, 15.1 µM.

CISPLATIN, CHEMBL11359: the GI50 is 4.09 µM. Under “[Bis(aminomethyl)pentamethylenesilane]dichloropaltinum(II), CHEMBL2146202” stands 6.81 µM; under “cis-Bis[[(trimethylsilyl)methyl]amino]tetrachloroplatinum(IV), CHEMBL2146191”, 5.31 µM.

In turn, “[Bis(aminomethyl)pentamethylenesilane]tetrachloropaltinum(IV), CHEMBL2146204” registered a GI50 of 7.19 µM. The same measure for “mu-(1,7-nanodiamine-N,N')bis-(cis-aminedichloroplatimum (II)), CHEMBL2146215”: 20.1 µM; for “[Bis(aminomethyl)diethylsilane]tetrachloroplatinum(IV), CHEMBL2146203”: 4.79 µM. As for “[Bis(aminomethyl)tetramethylenesilane]tetrachloropaltinum(IV), CHEMBL2146189”, the GI50 worked out at 16.4 µM.
